Most compounds without a hit are left out; they make up all but 21% or so of the library.
IL1B secr inh: inhibitors of inflammasome signaling (IL-1 beta secretion); 360,000 tested, 4.7% active; activity change, % at 57.5 µM; AID 743279; THP-1 LPS/ATP IL-1B secretion, AlphaLISA, 16 h; active compounds read low; in the data active means activity change below about -50%; inconclusive means mostly about -30% to -49%; further: on the % scale 0 is the no-effect control and ±100 the full control effect
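THP-1 cells pretreated 1 hr with compounds (up to 57.5 uM final), then stimulated with LPS (250 ng/mL final) plus ATP (1.25 mM final); secreted IL-1B measured by AlphaLISA after 16 hr, decreased signal indicating inhibition.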
DT40 TDP1 CPT: growth inhibition of DT40 Tdp1-/-;hTDP1 cells with camptothecin (screen for TDP1 inhibitors); chicken DT40 Tdp1-/-;hTDP1 cells + 20 nM CPT, ATP luminescence, 48 h; Potency, µM (highest dose often 46.2 µM), inactives show top-dose activity change, negative = growth inhibition, hits mostly inhibitors; AID 686979; 420,000 tested, 12% active; further: potency means the concentration at half of the fitted maximal effect; on the % scale 0 is the no-effect control and ±100 the full control effect; nearly all actives have a fitted effect of over 55% in size
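Chicken DT40 Tdp1-/- cells stably complemented with human TDP1 were seeded at 400 cells/well in medium containing 20 nM camptothecin, exposed to pin-transferred compounds, and grown at 37 °C for at least 48 hr. Viability was read as ATP luminescence.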
ClpP mod: qHTS Assay for Activators of ClpP; Potency, µM (highest dose often 57.5 µM), inactives show at the highest dose activity change, negative = active; 340,000 tested, 1.9% active; purified B. subtilis ClpP, FRET peptide cleavage, 20 min; AID 651965, 2013; ATP-dependent Clp protease proteolytic subunit (Bacillus subtilis (strain 168)), P80244; active means well fitted falling curve with a large enough effect; inconclusive means small, poorly fitted or top-dose-only effect; inactive means no such curve, though single readings can be large or run the other way; further: potency means the concentration at half of the fitted maximal effect; the source files actives as falling curves though it sought activators and does not explain the sign; nearly all actives have a fitted effect of over 65% in size
Target sequence (P80244 whole entry, looked up): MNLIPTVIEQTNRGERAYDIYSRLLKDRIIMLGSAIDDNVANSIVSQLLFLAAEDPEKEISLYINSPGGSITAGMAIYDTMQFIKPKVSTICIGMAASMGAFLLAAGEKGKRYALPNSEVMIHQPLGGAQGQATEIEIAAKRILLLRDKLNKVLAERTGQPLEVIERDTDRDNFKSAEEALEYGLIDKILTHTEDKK
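Buffer: 100 mM Tris/HCl pH8, 100 mM KCl, 0.05% low protease BSA, 2.5% glycerol, 0.01% Tween-20. ClpP 10 microg/mL final; 20 min RT; delta FRET normalized to ADEP and DMSO controls.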
TDP1 cell noCPT: qHTS for Inhibitors of human tyrosyl-DNA phosphodiesterase 1 (TDP1): qHTS in cells in absence of CPT. 420,000 tested, 15% active. Potency, µM (highest dose often 46.2 µM), inactives show top-dose activity change, negative = growth inhibition, most hits filed as inhibitors. DT40 Tdp1-/- hTDP1 cells, no CPT, ATP luminescence, 48 h; further: potency means the concentration at half of the fitted maximal effect; on the % scale 0 is the no-effect control and ±100 the full control effect; nearly all actives have a fitted effect of over 55% in size
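Growth kinetics read by CellTiter-Glo luminescence after ≥48 hr at 37 °C. Cells: DT40 Tdp1-/- stably carrying human TDP1, 400 per well, compound exposure in the absence of CPT (DMSO vehicle).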
DRD3 agonist: D3 dopamine receptor (human) agonism | P35462 | D3R DiscoveRx beta-arrestin cells, luminescence, 90 min | max activation, % | 410,000 tested, 0.58% active; in the data active means max activation above about 30%; further: 0% is about no effect
Target sequence (P35462 whole entry, looked up): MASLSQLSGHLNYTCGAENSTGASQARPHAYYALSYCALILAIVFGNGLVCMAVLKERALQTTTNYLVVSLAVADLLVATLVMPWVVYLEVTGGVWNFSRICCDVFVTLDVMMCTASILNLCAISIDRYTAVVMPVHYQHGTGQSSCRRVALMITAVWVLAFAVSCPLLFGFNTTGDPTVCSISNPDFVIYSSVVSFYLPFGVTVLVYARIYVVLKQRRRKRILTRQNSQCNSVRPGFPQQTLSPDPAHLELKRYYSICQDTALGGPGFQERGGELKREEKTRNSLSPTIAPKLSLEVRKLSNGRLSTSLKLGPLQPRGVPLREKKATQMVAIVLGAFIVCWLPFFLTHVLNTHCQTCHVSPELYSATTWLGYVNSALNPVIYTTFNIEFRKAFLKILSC
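Agonist mode: compounds and dopamine controls were applied to plated cells for 90 min at 37 degrees C after an overnight attachment at 1500 cells/well. Luminescent read-out followed 30 - 60 minutes at room temperature with DiscoveRx detection reagent.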
DRD3 antagonist: D3 dopamine receptor (human) antagonism; max response, negative = inhibition, %; AID 652054; D3R cells, DiscoveRx beta-arrestin luminescence, antagonist mode; active compounds read low; 360,000 tested, 2.5% active; in the data active means max response below about -50%; inconclusive means no clear call, values can overlap the other calls; further: on the % scale 0 is the no-effect control and ±100 the full control effect
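Cells expressing the human receptor were seeded at 1500 cells/well, incubated overnight at 37 degrees C in 5% CO2, then exposed to library compounds with dopamine controls for 90 minutes at 37 degrees C before luminescent detection.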
Active calls of the source: *; ? = inconclusive; . = not tested or not shown. Unless noted, the call rests on the fitted dose curve; in most records, active means well fitted inhibition curve with a large enough effect; inconclusive means small, poorly fitted or top-dose-only effect; inactive means flat fitted curve, though single readings scatter.

SMILES	IL1B secr inh	DT40 TDP1 CPT	ClpP mod	TDP1 cell noCPT	DRD3 agonist	DRD3 antagonist
O=C(c1ccc(Cl)s1)N1CCN(c2nc3ccccc3s2)CC1	-14	?	-4%	16µM*	0	2
O=C(CSc1nc(-c2ccco2)cc(C(F)(F)F)n1)NC1CCCC1	-6	21µM*	-9%	?	2	0
CC(=O)N1CCN(c2ccc(NC(=O)c3ccccc3C)cc2)CC1	-7	5%	-2%	9%	-1	3
NS(=O)(=O)c1ccc(Oc2ccc(S(N)(=O)=O)cc2)cc1	26	-27%	.	-9%	5	-9
O=C(Nc1cccc(NC(=O)c2cc([N+](=O)[O-])ccc2Cl)n1)c1cc([N+](=O)[O-])ccc1Cl	-100*	7.3µM*	0%	9.2µM*	-8	-14
COc1ccccc1CNC(=O)CSc1ncc2c(n1)-c1ccccc1N(Cc1ccc(C)cc1)S2(=O)=O	.	?	-4%	12µM*	-8	.
COc1ccc(-c2nc(SCC(=O)Nc3ccc4c(c3)OCCO4)c(-c3ccc(F)cc3)[nH]2)cc1OC	.	?	-8%	21µM*	7	.
O=c1oc(Nc2cccc(F)c2)nc2ccccc12	13	?	-3%	?	-1	-10
NNC(=S)Nc1ccc(C(F)(F)F)cc1Cl	21	?	-2%	-11%	2	-6
CCc1cc(C(=O)Nc2cc(Cl)ccc2N2CCN(C)CC2)sc1C	-10	?	.	23µM*	-8	0
COc1cc2cc(CN(Cc3cccnc3)C(=O)Nc3ccccc3)c(=O)[nH]c2cc1OC	?	?	.	?	0	0
COC(=O)[C@]12CCCCC=C1N(CCc1ccc(OC)c(OC)c1)C(=O)[C@H](CC(=O)NCc1cccs1)C2	-29	21µM*	4%	16µM*	6	16
Cc1nn(-c2ccccc2)c2[nH]c(=O)c(CNCC3CCCO3)cc12 (centres undefined)	-10	1%	?	-15%	-8	-82*
COc1cccc(-c2cc(C(F)(F)F)nc(N3CCOCC3)n2)c1	-5	-21%	-29%	-29%	-1	-13
Cc1nn2c(=O)cc(COc3ccc(/C=C(\C#N)C(=O)Nc4ccccc4C)cc3)nc2s1	.	14%	-1%	?	-9	.
CN1CC=C2C(C#N)=C(N)C(C#N)(C#N)[C@H](c3ccoc3)[C@H]2C1	21	?	32µM*	21µM*	-3	-16
CC(/C=C/C=C/c1ccccc1)=N/NC(=O)CNc1ccccc1C	6	10µM*	-5%	?	17	-2
COc1ccc(OC)c(NC(=O)CC2C(=O)NCCN2C(=O)Nc2cccc(Cl)c2)c1 (centres undefined)	-66*	?	-2%	-14%	-18	-3
Cc1ccc(-c2nc(S(=O)(=O)c3ccc(F)cc3)c(N3CCN(c4ccccc4)CC3)o2)cc1	.	?	-4%	-27%	-14	.
NC(=O)c1ccc(NC(=O)CSc2nnc(-c3ccncc3)n2Cc2ccco2)cc1	17	17%	-6%	-6%	1	-7
CCn1c(SCC(=O)Nc2ccccc2N2CCCCC2)nc2c1c(=O)n(C)c(=O)n2C	-7	18µM*	0%	16µM*	19	11
CC1(C)CC(=O)C(C2(O)C(=O)Nc3ccccc32)CO1 (centres undefined)	6	19%	.	-11%	-21	-18
CCN(CC(=O)N1CCN(Cc2ccccc2)CC1)S(=O)(=O)c1ccc(C)cc1	5	?	2%	?	-6	-15
CCCN1C2CCCC1CC(NC(=O)Nc1cccc(C(C)=O)c1)C2 (centres undefined)	21	-14%	-9%	2%	-4	-6
Cc1ccccc1NC(=O)c1cccc(OCc2c(C)noc2C)c1	?	-18%	1%	-18%	-4	1
SMILES	IL1B secr inh	DT40 TDP1 CPT	ClpP mod	TDP1 cell noCPT	DRD3 agonist	DRD3 antagonist
COc1ccc(C(C)(O)c2nc(-c3ccc(OC)nc3)cs2)cc1 (centres undefined)	94	?	-6%	?	7	2
Cn1c(SCC(=O)NCC2COc3ccccc3O2)nnc1C(F)(F)F (centres undefined)	-5	0%	-1%	-4%	-6	14
O=C(c1ccc(F)cc1)C1CCN(C(=O)c2ccc(Cl)cc2)CC1	-10	?	1%	18µM*	-5	-28
CCc1ccccc1OCCCOc1ccc(OC)cc1	41	1%	-2%	0%	3	-3
Cc1nc(-c2nc(-c3c(C(=O)NNC(=O)Nc4cccc(Cl)c4)noc3C)cs2)cs1	-12	?	0%	?	5	-2
COc1ccc(-c2onc(C)c2C)cc1S(=O)(=O)Nc1ccc(OC(F)(F)F)cc1	.	?	0%	?	1	.
Cc1cc(NS(=O)(=O)c2ccc(NC(=O)/C=C/c3ccc(C)o3)cc2)nc(C)n1	8	15µM*	-8%	18µM*	-3	-3
Cc1nc(N)nc(N)c1Oc1ccc(Cl)cc1	19	9.2µM*	.	?	9	0
Cc1ncc2c(c1O)COP(=O)(O)OC2	.	2%	.	-17%	.	.
CC(=O)c1ccc(NC(=O)COc2ccccc2C(=O)Nc2ccccc2)cc1	2	11µM*	-2%	11µM*	4	2
CC(=O)C1CCC2C3CC(O)C4=CC(=O)CCC4(C)C3C(=O)CC12C (centres undefined)	-1	14%	.	5%	8	2
Cc1cccc(N2CC(C(=O)NC3CCCCCC3)CC2=O)c1C (centres undefined)	7	?	4%	?	6	24
O=C(c1ccc(COc2ccccc2Cl)o1)N1CCN(c2ccccc2)CC1	23	?	-2%	29µM*	2	5
CCOc1ccc(N(CC(=O)N/N=C/c2cc([N+](=O)[O-])ccc2Cl)S(C)(=O)=O)cc1	-11	?	1%	23µM*	-8	9
CC(C)(C)c1cc(C(=O)O)n(Cc2ccc(Cl)cc2Cl)n1	23	15µM*	-8%	-13%	3	11
CN(C)CCCSc1nc2ccccc2s1	9	?	-1%	3%	-25	-82*
C=CC(=O)N(CCC)C(c1ccccc1)c1ccccc1OC (centres undefined)	-27	16µM*	2%	15µM*	-10	-13

Screening results from PubChem BioAssay.
